Results published in PubChem BioAssay (NCI).
About 83,000 compounds went through this panel and 20% of them were active in at least one assay; those are over-represented in the sample as a whole.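 Compound tested at a single concentration for 48 hours in 96-well plates; a percent growth value below 10 was scored as active.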 Values without a mark were called inactive. Calls of active or inactive are those of the source.

Legend:
Experiment in all cases: NCI-60 one-dose screen, 48 h (100 = growth as untreated, 0 = no growth, -100 = all killed)
Conditions in all cases: 10 µM unless noted
[1] = test system: NCI-H23 lung
[2] = test system: NCI-H226 lung
[3] = test system: NCI-H322M lung
[4] = test system: HOP-62 NSCLC
[5] = test system: NCI-H460 lung
[6] = test system: HOP-92 NSCLC
[7] = test system: NCI-H522 lung
[8] = test system: A549/ATCC NSCLC
[9] = test system: 786-0 renal
[10] = test system: COLO 205 colon
[11] = test system: DU-145 prostate
[12] = test system: K-562 leukemia
[13] = test system: MALME-3M melanoma
[14] = test system: RXF 393 renal
[15] = test system: SF-268 CNS
[16] = test system: SF-295 CNS
[17] = test system: SF-539 CNS
[18] = test system: UACC-257 melanoma
[19] = test system: M14 melanoma
[20] = test system: MDA-MB-231 breast

## COc1ccc(/C=C\C(=O)/C=C/c2ccc(OC)cc2)cc1
[1]
  growth: 84.7%
[2]
  growth: 81.4%
[3]
  growth: 99.6%
[4]
  growth: 95.4%
[5]
  growth: 107%
[6]
  growth: 109%
[7]
  growth: 94.7%
[8]
  growth: 102%
[9]
  growth: 83.5%
[10]
  growth: 107%
[11]
  growth: 96.4%
[12]
  growth: 9.76% (active)
[13]
  growth: 95.1%
[14]
  growth: 100%
[15]
  growth: 105%
[16]
  growth: 101%
[17]
  growth: 62.8%
[18]
  growth: 106%
[19]
  growth: 40.2%

## CC(CC(CCC(=O)O)(c1ccccc1)c1ccccc1)N(C)C (configuration not stated)
[1]
  growth: 98.8%
[2]
  growth: 95.3%
[3]
  growth: 95.9%
[4]
  growth: 96.6%
[5]
  growth: 107%
[6]
  growth: 102%
[7]
  growth: 105%
[8]
  growth: 89.8%
[9]
  growth: 98.5%
[10]
  growth: 104%
[11]
  growth: 115%
[12]
  growth: 103%
[13]
  growth: 109%
[14]
  growth: 105%
[15]
  growth: 102%
[16]
  growth: 93%
[17]
  growth: 95.1%
[18]
  growth: 88.9%
[19]
  growth: 95%

## CCOC(=O)c1ccc(Nc2sc(C(=O)c3ccc(Br)cc3)c(N)c2C#N)cc1
[1]
  growth: 45.4%
[2]
  growth: 56%
[3]
  growth: 37.9%
[4]
  growth: 24%
[5]
  growth: 13.1%
[6]
  growth: 40.1%
[7]
  growth: 8.98% (active)
[8]
  growth: 30.7%
[9]
  growth: 22.8%
[10]
  growth: 11.4%
[11]
  growth: 10.8%
[12]
  growth: 12.9%
[13]
  growth: 31.8%
[20]
  growth: 52.9%
[15]
  growth: 33.5%
[16]
  growth: -11.1% (active)
[17]
  growth: -1.74% (active)
[18]
  growth: 38.2%
[19]
  growth: 29.4%

## C=C(c1ccc(N(C)C)cc1)c1ccc(N(C)C)cc1
[1]
  growth: 16.2%
[2]
  growth: 44.3%
[3]
  growth: 29.7%
[4]
  growth: 23.1%
[5]
  growth: 6.37% (active)
[6]
  growth: -2.12% (active)
[7]
  growth: -28.6% (active)
[8]
  growth: 30.8%
[9]
  growth: 34.6%
[10]
  growth: -4.63% (active)
[11]
  growth: 20.3%
[12]
  growth: 5.61% (active)
[13]
  growth: 20.6%
[14]
  growth: -11% (active)
[15]
  growth: 31.2%
[16]
  growth: 21%
[17]
  growth: -44.9% (active)
[18]
  growth: 52.3%
[19]
  growth: -47.2% (active)

## C1=NCCc2ccccc21
[1]
  growth: 93.8%
[2]
  growth: 85.8%
[3]
  growth: 105%
[4]
  growth: 89.4%
[5]
  growth: 103%
[6]
  growth: 92.1%
[7]
  growth: 114%
[8]
  growth: 98.5%
[9]
  growth: 103%
[10]
  growth: 101%
[11]
  growth: 111%
[12]
  growth: 107%
[20]
  growth: 99%
[14]
  growth: 104%
[15]
  growth: 95%
[16]
  growth: 100%
[17]
  growth: 96.5%
[18]
  growth: 94.8%
[19]
  growth: 94.2%

## NC(CCl)=NCC12CC3CC(CC(C3)C1)C2
[1]
  growth: -7.12% (active)
[2]
  growth: -0.0494% (active)
[3]
  growth: 20.1%
[4]
  growth: -66.1% (active)
[5]
  growth: -57.6% (active)
[6]
  growth: -37.6% (active)
[7]
  growth: -58.7% (active)
[8]
  growth: -47.1% (active)
[9]
  growth: -80.2% (active)
[10]
  growth: -96% (active)
[11]
  growth: -42.7% (active)
[12]
  growth: -15.1% (active)
[13]
  growth: 25.4%
[20]
  growth: -15.8% (active)
[15]
  growth: -3.73% (active)
[16]
  growth: 26.4%
[17]
  growth: -11% (active)
[18]
  growth: -71.2% (active)
[19]
  growth: -61.3% (active)

## CCN(C(C)=O)c1ccc([N+](=O)[O-])cc1
[1]
  growth: 101%
[2]
  growth: 99.3%
[3]
  growth: 103%
[4]
  growth: 95.4%
[5]
  growth: 104%
[6]
  growth: 98.7%
[7]
  growth: 104%
[8]
  growth: 91.8%
[9]
  growth: 102%
[10]
  growth: 110%
[11]
  growth: 110%
[12]
  growth: 107%
[13]
  growth: 101%
[14]
  growth: 106%
[15]
  growth: 103%
[16]
  growth: 108%
[17]
  growth: 109%
[18]
  growth: 94.9%
[19]
  growth: 113%

## Clc1cccc(Cl)c1C1CSc2ccccc2N=C1c1ccccc1 (configuration not stated)
[1]
  growth: 75.6%
[2]
  growth: 82.7%
[3]
  growth: 86.3%
[4]
  growth: 84.6%
[5]
  growth: 83.1%
[6]
  growth: 75.4%
[7]
  growth: 63.6%
[8]
  growth: 73.8%
[9]
  growth: 90.6%
[10]
  growth: 102%
[11]
  growth: 59.6%
[12]
  growth: 4.38% (active)
[13]
  growth: 110%
[20]
  growth: 70.5%
[15]
  growth: 73.4%
[17]
  growth: 101%
[18]
  growth: 51.4%
[19]
  growth: 86.6%

## CC(C)C(C)(C)C(=O)C(C)(C)C(C)(C)C
[1]
  growth: 90.6%
[2]
  growth: 90.5%
[3]
  growth: 97.9%
[4]
  growth: 103%
[5]
  growth: 101%
[6]
  growth: 88.3%
[7]
  growth: 92.4%
[8]
  growth: 93.3%
[9]
  growth: 108%
[10]
  growth: 104%
[11]
  growth: 107%
[12]
  growth: 96.8%
[13]
  growth: 92.6%
[14]
  growth: 104%
[15]
  growth: 102%
[16]
  growth: 95.8%
[17]
  growth: 98.8%
[18]
  growth: 92.6%
[19]
  growth: 114%

## c1cc(CNCCNCc2ccncc2)ccn1
[1]
  growth: 112%
[2]
  growth: 103%
[3]
  growth: 97%
[4]
  growth: 103%
[5]
  growth: 116%
[6]
  growth: 97.5%
[7]
  growth: 108%
[8]
  growth: 97.7%
[9]
  growth: 104%
[10]
  growth: 113%
[11]
  growth: 115%
[12]
  growth: 108%
[20]
  growth: 104%
[14]
  growth: 107%
[15]
  growth: 104%
[16]
  growth: 104%
[17]
  growth: 105%
[18]
  growth: 93.7%
[19]
  growth: 109%

## C/C(=N\N=C(/C)c1cccc([N+](=O)[O-])c1)c1cccc([N+](=O)[O-])c1
[1]
  growth: 90.3%
[2]
  growth: 111%
[3]
  growth: 96.1%
[4]
  growth: 74.3%
[5]
  growth: 86.4%
[6]
  growth: 87.5%
[7]
  growth: 57.3%
[8]
  growth: 79.3%
[9]
  growth: 77.4%
[10]
  growth: 79.8%
[11]
  growth: 95.3%
[12]
  growth: 98.3%
[13]
  growth: 85%
[14]
  growth: 93.9%
[15]
  growth: 80.2%
[16]
  growth: 95.8%
[17]
  growth: 93.4%
[18]
  growth: 87.6%
[19]
  growth: -36.5% (active)

## O=S(=O)(O)c1ccc(O)c(C2CCCCC2)c1
[1]
  growth: 112%
[2]
  growth: 98.4%
[3]
  growth: 103%
[4]
  growth: 87.4%
[5]
  growth: 108%
[6]
  growth: 93.2%
[7]
  growth: 98.5%
[8]
  growth: 96.6%
[9]
  growth: 91.1%
[10]
  growth: 105%
[11]
  growth: 112%
[12]
  growth: 123%
[20]
  growth: 112%
[14]
  growth: 105%
[15]
  growth: 105%
[16]
  growth: 100%
[17]
  growth: 98.2%
[18]
  growth: 99.3%
[19]
  growth: 101%

## N#C/C(=C\NC(=S)N=Nc1c(O)[nH]c2ccccc12)c1nc2ccccc2s1
[1]
  growth: 94.7%
[2]
  growth: 77.6%
[3]
  growth: 101%
[4]
  growth: 95.4%
[5]
  growth: 97.4%
[6]
  growth: 83.8%
[7]
  growth: 82.9%
[8]
  growth: 90.3%
[9]
  growth: 94.8%
[10]
  growth: 106%
[11]
  growth: 113%
[12]
  growth: 101%
[20]
  growth: 87.9%
[14]
  growth: 101%
[15]
  growth: 102%
[16]
  growth: 107%
[17]
  growth: 103%
[18]
  growth: 94.9%
[19]
  growth: 101%

## Cn1c(=O)[nH]c2ccccc2c1=O
[1]
  growth: 104%
[2]
  growth: 109%
[3]
  growth: 105%
[4]
  growth: 99.6%
[5]
  growth: 111%
[6]
  growth: 143%
[7]
  growth: 96.6%
[8]
  growth: 100%
[9]
  growth: 97.5%
[10]
  growth: 114%
[11]
  growth: 104%
[12]
  growth: 103%
[13]
  growth: 100%
[14]
  growth: 102%
[15]
  growth: 107%
[16]
  growth: 94.4%
[17]
  growth: 98.8%
[18]
  growth: 102%
[19]
  growth: 107%

## NC(=O)NCCO
[1]
  growth: 98.9%
[2]
  growth: 95%
[3]
  growth: 109%
[4]
  growth: 102%
[5]
  growth: 104%
[6]
  growth: 111%
[7]
  growth: 95.2%
[8]
  growth: 93%
[9]
  growth: 107%
[10]
  growth: 116%
[11]
  growth: 110%
[12]
  growth: 99.2%
[13]
  growth: 97.4%
[14]
  growth: 102%
[15]
  growth: 101%
[16]
  growth: 95.6%
[17]
  growth: 103%
[18]
  growth: 97.8%
[19]
  growth: 107%

## CCOC(C=O)OCC
[1]
  growth: 99%
[2]
  growth: 104%
[3]
  growth: 104%
[4]
  growth: 99.5%
[5]
  growth: 113%
[6]
  growth: 95.8%
[7]
  growth: 93.1%
[8]
  growth: 97.4%
[9]
  growth: 99.7%
[10]
  growth: 105%
[11]
  growth: 104%
[12]
  growth: 106%
[13]
  growth: 92.6%
[14]
  growth: 121%
[15]
  growth: 98.3%
[16]
  growth: 99%
[17]
  growth: 97.8%
[18]
  growth: 96.6%
[19]
  growth: 106%

## CSc1nc2[nH]ncc2c(=O)[nH]1
[1]
  growth: 94.8%
[2]
  growth: 91.4%
[3]
  growth: 108%
[4]
  growth: 101%
[5]
  growth: 98.8%
[6]
  growth: 106%
[7]
  growth: 99.9%
[8]
  growth: 111%
[9]
  growth: 101%
[10]
  growth: 107%
[11]
  growth: 104%
[12]
  growth: 113%
[13]
  growth: 101%
[14]
  growth: 92.6%
[15]
  growth: 95.2%
[16]
  growth: 96.2%
[17]
  growth: 96%
[18]
  growth: 109%
[19]
  growth: 92.1%
